NS1 inh: qHTS Assay for Inhibitors of Influenza NS1 Protein Function; AID 2326, 2010; Potency, µM (doses to about 46.1 µM); hit rate 0.4% among 270,000; further: actives are rising curves; nearly all actives have a fitted effect of over 50% in size
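OD600 was taken as the measure of yeast growth restored by compound in an NS1-expressing S. cerevisiae strain. Cells had been washed out of glucose medium and diluted 1:100 into galactose -URA medium, pH 6.0.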
Shiga inhibitor: A qHTS for Small Molecule Inhibitors of Shiga Toxin; inhibition, % at 38.7 µM; Vero cells, Shiga toxin protein synthesis inhibition reporter; AID 2315, 2010; hit rate 9.2% among 290,000; in the data active means inhibition mostly above about 28%, no sharp cut-off; inactive means mostly below about 43%
Pf growth 96h: Primary qHTS for delayed death inhibitors of the malarial parasite plastid, 96 hour incubation; P. falciparum luciferase reporter growth, 96 h; Potency, µM (series often up to 28.7 µM), hits mostly inhibitors; hit rate 6.9% among 320,000; active means well fitted inhibition curve with a large enough effect; inconclusive means small, poorly fitted or top-dose-only effect, or another doubt; inactive means no such curve, though single readings can be large or run the other way
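Parasite growth measured via integrated firefly luciferase reporter in P. falciparum. Infected erythrocytes at 2% hematocrit, 0.05% parasitemia final were treated 96 hours at 37 C under 5% CO2, and luminescence was read.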
SARS PLP yeast: qHTS of Yeast-based Assay for SARS-CoV PLP; hit rate 0.19% among 330,000; S. cerevisiae expressing SARS-CoV PLpro, growth rescue; Potency, µM (series often up to 32.9 µM), actives largely listed as activators; further: nearly all actives have a fitted effect of over 55% in size
CHX counter: Cycloheximide Counterscreen for Small Molecule Inhibitors of Shiga Toxin; hit rate 12% among 300,000; cell reporter, cycloheximide protein synthesis inhibition counterscreen; max response, %; in the data active means max response mostly above about 13%, no sharp cut-off; inactive means mostly below about 14%; further: read at 38.3 µM for the half of the compounds with a filed dose
Pf growth 48h: Primary qHTS for delayed death inhibitors of the malarial parasite plastid, 48 hour incubation. P. falciparum luciferase growth in erythrocytes, 48 h. Potency, µM (highest dose often 28.7 µM), usual class: inhibitors. hit rate 5.9% among 310,000. AID 504832, 2011; active means well fitted inhibition curve with a large enough effect; inconclusive means small, poorly fitted or top-dose-only effect, or another doubt; inactive means no such curve, though single readings can be large or run the other way
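Luminescence readout; reporter = integrated firefly luciferase in P. falciparum. RBC culture at 2% hematocrit, 0.1% parasitemia final, 37 C/5% CO2; decreased signal taken as growth inhibition.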
Large screens that a line does not name were inactive. Sampled rows, rich in hits. Any-hit rate of the full collection: about 21%. Unless noted, the call rests on the fitted dose curve.

CS(=O)(=O)c1ccc(C(=O)N2CCN(Cc3ccccc3)CC2)cc1	none (no result: NS1 inh)
CCOC(=O)c1c(NC(=O)CN(CC)CC)sc2c1CCN(C(=O)OCC)C2	Pf growth 96h 8.3µM, Pf growth 48h 9.3µM
CCCCn1c(O)c(C(C)=NCc2ccc(F)cc2)c(=O)[nH]c1=O	Pf growth 96h 6.6µM
Cc1ccccc1C(=O)c1cccn1CC(=O)NCCN1CCN(c2cccc(C)c2C)CC1	Pf growth 96h 5.86µM, Pf growth 48h inconclusive
CCOc1ccc(CNC(=O)Cn2nc(C)n3nc(-c4ccccc4)cc3c2=O)cc1	none
CCCNC(=O)CSCc1nc(-c2ccc(SC)cc2)oc1C	Pf growth 96h inconclusive, CHX counter 26 (no result: NS1 inh)
O=C(CCCOc1ccccc1)Nc1nccs1	Pf growth 96h inconclusive, Pf growth 48h inconclusive
Clc1ccccc1N=C1NN=C(c2cccs2)CS1	Shiga inhibitor 98, CHX counter 53 (no result: NS1 inh)
CCCN(CCC)S(=O)(=O)c1ccc(C(=O)N2CCOCC2)cc1	none (no result: Pf growth 48h)
O=C(O)c1ccc(N/N=C/c2ccc3c(c2)OCO3)cc1	Pf growth 48h inconclusive
CCCCCCN(C(=O)CCCCCN1C(=O)NC(c2cccc([N+](=O)[O-])c2)C(C(=O)OCc2ccccc2)=C1C)C(C(=O)NCCCC)c1ccc(OCC(=O)OC)c(C(=O)OC)c1 (stereo not drawn)	NS1 inh inconclusive, Pf growth 96h 5.2µM, Pf growth 48h inconclusive
CN(C)S(=O)(=O)c1cc(NC(=O)c2ccc(-n3ccnc3)c([N+](=O)[O-])c2)ccc1Cl	Pf growth 96h inconclusive, Pf growth 48h 8.3µM
CCOC(=O)C1C(=O)OC(C)(C)C1C(C)C(=O)c1ccc(C)cc1C (stereo not drawn)	none
CCOc1ccc(C(=O)/C=C/c2ccccc2C(F)(F)F)cc1	CHX counter 21
CCc1nnc(NC(=O)c2nc(S(=O)(=O)Cc3cccc(C)c3)ncc2Cl)s1	Shiga inhibitor 74, CHX counter 58
CCOC(=O)C/C(C)=N/NC(=O)Nc1ccccc1	Shiga inhibitor active, CHX counter 40
NC(=O)C1CC(=O)N(c2ccc(OCc3ccccc3Cl)cc2)C1 (stereo not drawn)	Shiga inhibitor 25, Pf growth 96h inconclusive, CHX counter 23
C=CCn1c(O)c(C(CC)=NCCc2ccccc2)c(=O)[nH]c1=O	Pf growth 96h inconclusive (no result: Pf growth 48h)
COc1ccccc1OCC(=O)Nc1sc2c(c1C(=O)NCC1CCCO1)CCC2 (stereo not drawn)	Pf growth 96h 10µM, Pf growth 48h 13µM
Cc1ccc(NC(=O)C(=O)NCc2ccc(/C=N/NC(=O)c3c(C)nc4ccccn34)o2)cc1	CHX counter 28
Cc1ccc(C(=O)Nc2cccc(-c3ccc(N4CCOCC4)nn3)c2)cc1	Pf growth 48h inconclusive (no result: NS1 inh, Shiga inhibitor, CHX counter)
COCCn1c(=NC(=O)/C=C/c2ccccc2)sc2cc(NC(C)=O)ccc21	Pf growth 96h 2.6µM, Pf growth 48h inconclusive
COc1ccc2[nH]c3c(c2c1)CCN1C(=O)C(CC(=O)NCCc2ccccn2)C[C@H](C(=O)N2CCCCC2)[C@@]31C (stereo partly drawn)	none (no result: NS1 inh, Shiga inhibitor, Pf growth 96h, CHX counter, Pf growth 48h)
O=C1OCc2ccc(NC(=O)c3ccccc3C(=O)O)cc21	Shiga inhibitor 57.7, CHX counter 34.5
CC(c1ccco1)N(C(=O)COc1ccc(Cl)cc1)c1ccccn1 (stereo not drawn)	Shiga inhibitor 135, CHX counter 39
O=C(c1c(F)cccc1F)N1CCCC(c2nc(-c3cccs3)no2)C1 (stereo not drawn)	Shiga inhibitor 131.3, Pf growth 96h 8.28µM
OCCn1c(SCCOc2ccccc2)nc2ccccc21	none (no result: Pf growth 48h)
COC(=O)c1c(-c2cccs2)csc1NC(=O)c1cccnc1	Shiga inhibitor 60, CHX counter 37
c1ccc(-c2ccncc2)cc1	none (no result: NS1 inh, Shiga inhibitor, Pf growth 96h, CHX counter, Pf growth 48h)
C/C(CCc1ccccc1)=N\NC(=O)CC(=O)NCCc1ccccc1	none
CCn1c(C)nc2cc(N)ccc21	CHX counter 35
S=C=Nc1ccccn1	Pf growth 96h inconclusive, CHX counter 27, Pf growth 48h inconclusive
Cc1cc(NC(C)c2ccccc2)n2ncc(-c3ccccc3)c2n1 (stereo not drawn)	Shiga inhibitor 68.7, CHX counter 43.7
COc1ccc(-c2nc(-c3ccncc3)no2)cc1OC	Shiga inhibitor 79.3, Pf growth 96h inconclusive, CHX counter 47.7 (no result: Pf growth 48h)
C=C(c1ccccc1)c1ccccc1N	Pf growth 96h inconclusive, Pf growth 48h inconclusive (no result: NS1 inh, Shiga inhibitor, CHX counter)
O=C(Nc1nnc(C2CCCC2)s1)C1CCC1	none
Cc1ccc(/C=N/n2c(C)nnc2C)s1	none
COc1ccc(OCCCC(=O)ON=C(N)c2ccccc2Cl)cc1	none (no result: NS1 inh, Shiga inhibitor, CHX counter)
COc1cc([N+](=O)[O-])ccc1N/C=C/C(=O)c1cccs1	Shiga inhibitor 60.1, CHX counter 26.5
CN(C)c1ccc(C(=S)Nc2ccccc2)cc1	Shiga inhibitor 128.3, CHX counter 89.1
CCCCC(=O)NC(NC(=S)N1CCOCC1)C(Cl)(Cl)Cl (stereo not drawn)	Pf growth 48h 8.28µM (no result: Pf growth 96h)
COc1ccc(CCNC(=O)NC2CCCCC2)cc1	none
COc1ccc(-c2csc3ncnc(N4CCN(S(=O)(=O)c5cccc(C(F)(F)F)c5)CC4)c23)cc1	Pf growth 48h 10.4µM (no result: NS1 inh, Shiga inhibitor, CHX counter)
Nc1nonc1/C(=N/O)N1CCN(CCO)CC1	none
Cc1ccc(C(=O)O)cc1NC(=S)NC(=O)Cc1ccccc1	none
CC(C)[C@H](NC(=O)c1ccc(Br)cc1)C(=O)NC1CCCCC1	Pf growth 48h inconclusive (no result: NS1 inh, Shiga inhibitor, CHX counter)
O=C(OCC(=O)N1CCOCC1)c1ccc2ccccc2c1O	none (no result: NS1 inh, Shiga inhibitor, CHX counter)
O=C(CNC(=O)c1nn(Cc2ccccc2)c(=O)c2ccccc12)Nc1ccc(F)c(F)c1F	none (no result: NS1 inh, Shiga inhibitor, Pf growth 96h, CHX counter, Pf growth 48h)
COc1ccc(OC)c(CNC(=O)C2CCC(=O)N2C(C)C)c1 (stereo not drawn)	Pf growth 96h inconclusive
